Experimental data taken from PubChem BioAssay (NCATS).
Records with an inconclusive call do not appear. Unmarked numbers belong to inactive results. Activity calls are given as the source filed them. Calls follow the shape of the full dose curve.

Assay: Confirmatory qHTS for VERO E6 Cytotoxicity Assay: Counterscreen for SARS-CoV-2 CPE Assay (AID 1508605); also: nearly all actives have a fitted effect of over 60% in size
Conditions: cell viability luminescence; series mostly up to 20 µM; activity change, negative = cytotoxic: at the top concentration
% is scaled to controls: 0 for no effect and ±100 for the full control effect; potency is read from the fitted curve at half-maximal effect.

Row | Structure (SMILES) | activity change, negative = cytotoxic | Potency
1 | CCC[C@@H](NC(=O)N1C(=O)C(CC)(CC)[C@@H]1Oc1ccc(C(=O)N2CCN(C)CC2)cc1)c1ccc2c(c1)OCO2 | -5.5% | –
2 | CC1OC2OC3C(OCC(O)C3O)OC(=O)C34CCC(C)(C)CC3C3=CCC5C6(C)CC(O)C(OC7OC(CO)C(O)C(O)C7OC7OCC(OC(=O)CC(C)(O)CC(=O)OC1C(OC1OCC(O)C(O)C1O)C2O)C(O)C7O)C(C)(CO)C6CCC5(C)C3(C)CC4O (centres undefined) | – | 1.56 µM (active)
3 | CC#C[C@@H](CC(=O)O)c1ccc(OCc2cccc(-c3ccc(C(F)(F)F)cc3)c2)cc1 | -15.9% | –
4 | COc1ccccc1N1CCN(CC[C@@](C)(C(=O)C2CCCCC2)c2ccccc2)CC1 | -13.9% | –
5 | Cc1ncc(NC(=O)c2ccc(CN3CCN(C)CC3)c(C(F)(F)F)c2)cc1Nc1nccc(-c2cccnc2)n1 | -15.2% | –
6 | CCC(C)C(=O)OC1C(C)C2(O)C(C=C(CO)CC3(O)C(=O)C(C)=CC32)C2C(C)(C)C12OC(=O)C(C)C (centres undefined) | -1.35% [at 10 µM] | –
7 | CC/C(=C(/CC)c1ccc(O)c(CN(CC)CC)c1)c1ccc(O)c(CN(CC)CC)c1 | -14% | –
8 | C/C(=N\NC(=O)c1cccc(S(=O)(=O)N2CCOCC2)c1)c1cc(Cl)ccc1O | – | 1 µM (active)
9 | C=CC(=O)N[C@H]1CCOC[C@H]1Nc1ncc2cc(-c3c(Cl)c(OC)cc(OC)c3Cl)ccc2n1 | -11.2% | –
10 | Cc1ccc(NCCN(C)CCNc2ccnc3cc(Cl)ccc23)c2c(=O)c3ccccc3sc12 | -7.13% [at 10 µM] | –
11 | Cc1cccc(/C=N/Nc2cc(N3CCOCC3)nc(OCCc3ccccn3)n2)c1 | -20.4% [at 1.7 µM] | –
12 | Cc1cc(C)c(CNC(=O)c2cc(-c3ccc(N4CCN(C)CC4)nc3)cc3c2c(C)cn3C(C)C)c(=O)[nH]1 | -10.2% | –
13 | C[C@@H]1O[C@@H](O[C@@H]2[C@@H](O)[C@H](O[C@@H]3[C@@H](O)[C@@H](O)[C@H](O[C@H]4[C@H](OC(=O)[C@]56CCC(C)(C)C[C@H]5C5=CCC7[C@@]8(C)C[C@H](O)[C@H](O[C@@H]9O[C@@H](C)[C@H](O)[C@@H](O)[C@H]9O)[C@@](C)(CO)C8CC[C@@]7(C)[C@]5(C)C[C@H]6O)O[C@H](C)[C@H](O)[C@@H]4O)O[C@H]3C)OC[C@H]2O)[C@H](O)[C@H](O)[C@H]1O (some centres undefined) | – | 1.91 µM (active)
14 | CCCN1CCN(c2ccc(C(=O)NC3(C(=O)NCC#N)CCCCC3)cc2)CC1 | -13.1% | –
15 | CNC(=O)c1ccc2c(C(=Nc3cccc(CN(C)C)c3)c3ccccc3)c(O)[nH]c2c1 | -21.1% | –
16 | CC(=O)c1c(OCCN2CCCCC2)c(OCCC(C)c2ccc(F)cc2)c2oc(C)nc2c1C (centres undefined) | -15.5% | –
17 | Cc1nnc(-c2ccc(-c3ccc(C(=O)Nc4ccc(O)c(N5CCN(C)CC5)c4)cc3)c(C)c2)o1 | -1.1% | –
18 | CN(C)c1nc(NC2CCC(NCCc3ccc(Br)cc3OC(F)(F)F)CC2)nc2ccccc12 (centres undefined) | – | 3.98 µM (active)
19 | CNCc1ccc(-c2cc(-c3nc(-c4ccc(S(=O)(=O)C(C)C)cc4)cnc3N)on2)cc1 | – | 11.2 µM (active)
20 | COc1cc(-n2cnc3cc(-c4ccc(Cl)cc4)sc3c2=O)ccc1OCCN1CCCC1 | -16.3% | –
21 | Cn1cc(-c2ccc(-c3cncc(Cl)c3N3CCC4(CCNC4=O)CC3)cc2)cn1 | -3.74% | –
22 | c1ccc(-c2ccc(CNc3nc(-c4ccccn4)nnc3-c3ccccc3)cc2)cc1 | – | 0.501 µM (active)
23 | CCCCCCCCC(=O)N[C@H](CN1CCCC1)[C@H](O)c1ccc2c(c1)OCCO2 | -23.1% | –
24 | CCN(CC)CCCS(=O)(=O)N[C@H](CCc1ccccc1)c1nc(Cc2ccc(Br)cc2)no1 | -13.7% | –
25 | CCCC[C@@H](C=O)NC(=O)[C@H](CC(C)C)NC(=O)OCc1ccccc1 | 2.99% | –
26 | CCOc1ccc(-c2nc(-c3cccc4c3CCC4NCCO)no2)cc1OCC (centres undefined) | -1.25% | –
27 | CC1(C)CC[C@]23CO[C@@]4(CCC5[C@@]6(C)CC[C@H](O[C@@H]7OC[C@H](O[C@@H]8O[C@H](CO)[C@@H](O)[C@H](O)[C@H]8O[C@@H]8OC[C@@H](O)[C@H](O)[C@H]8O)[C@H](O)[C@H]7O[C@@H]7O[C@H](CO)[C@@H](O)[C@H](O)[C@H]7O)[C@@](C)(CO)C6CC[C@@]5(C)[C@]4(C)C[C@H]2O)[C@@H]3C1 (some centres undefined) | – | 3.03 µM (active)
28 | COc1cc(NC(=O)Nc2cccc(CNC(=O)O[C@H]3CCOC3)c2)ccc1-c1cnco1 | -14.1% | –
29 | CC1=CC2OC3CC(O)[C@@](C)(C34CO4)[C@@]2(C)C(O)C1=O (some centres undefined) | – | 3.55 µM (active)
